Results from PubChem BioAssay (Tox21).
Where “and” joins values, the source holds several entries; their conditions need not be identical. Equal entries are not always repeated. Results filed as inconclusive are left out. Entries that show only a call come without a potency. Calls of active or inactive are those of the source. Calls come from the whole dose curve.
Potency is the fitted concentration of half-maximal effect.

Test: Nuclear factor erythroid 2-related factor 2/antioxidant responsive element (Nrf2/ARE) small molecule agonists: luciferase reporter gene qHTS assay in human keratinocytes (AID 1919969); note: nearly all actives have a fitted effect of over 35% in size
Conditions: KeratinoSens HaCaT ARE-luciferase, luminescence, 24 h; series mostly up to 92.4 µM
Description: National Center for Advancing Translational Sciences [NCATS]
Division of Preclinical Innovation [DPI]
U.S. Environmental Protection Agency [EPA]
National Institutes of Environmental Health Sciences [NIEHS]
National Toxicology Program [NTP]
U.S. Food and Drug Administration [FDA]
Oxidative stress has been implicated in the pathogenesis of a variety of diseases ranging from cancer to neurodegeneration. The antioxidant response element (ARE) signaling pathway plays an important role in the amelioration of oxidative stress. The KeratinoSens (Givaudan, Switzerland) is an in vitro test method which quantifies luciferase induction as a measure of activation of Keap1-Nrf2-antioxidationt/electrophile response element (ARE) dependant pathway in HaCaT human keratinocytes stably transfected with a selectable plasmid. The KeratinoSens assay is a cell-based assay with a reporter cell line to detect potential skin sensitizers by their ability to induce the Nrf2/ARE-response. The activation of the report gene under culture conditions can be detected by ONE-Glo Luciferase Assay System (Promega, Madison, WI). This cell line has been used to screen the Tox21 10K compound library to identify agonists that induce oxidative stress. The cytotoxicity of the Tox21 compound library against the KS-ARE cell line was tested in parallel by measuring the cell viability using CellTiter- Fluor assay system (Promega, Madison, WI) in the same wells.
HaCaT derived cell line KeratinoSens were dispensed at 1,500 cells/5uL/well in 1536-well white wall/solid bottom plates using a Multidrop Combi (ThermoFisher Scientific, Waltham, MA) dispenser. After the assay plates were incubated at 37 C/5% CO2 for 5 h, 23 nL of compounds dissolved in DMSO, positive controls or DMSO only was transferred to the assay plate by a pintool workstation (Kalypsys, San Diego, CA). The plates were incubated at 37 C/5% CO2 for 23 h, followed by addition of 1uL/well of CellTiter-Fluor reagent into the assay plates using a Flying Reagent Dispenser (Aurora Discovery, San Diego, CA) for cell viability readout that measures cytotoxicity. After 1 h incubation at 37 C/5% CO2 the fluorescence intensity was measured using a ViewLux (PerkinElmer, Shelton, CT) plate reader. Then 4uL/well of One-Glo were added using a Flying Reagent Dispenser. After the plates were incubated at room temperature for 30 min, the luminescence intensity in the assay plates was measured using ViewLux plate reader.
With `CCC(=O)O[C@H]1[C@H](O[C@@H]2[C@@H](C)[C@H](O[C@H]3C[C@@](C)(OC)[C@@H](O)[C@H](C)O3)[C@@H](C)C(=O)O[C@H](CC)[C@@](C)(O)[C@H](O)[C@@H](C)C(=O)[C@H](C)C[C@@]2(C)O)O[C@H](C)C[C@@H]1N(C)C` the Potency was “inactive”. In the case of `O=C1NC(=O)[C@@]2(CCOc3ccc(F)cc32)N1`, the Potency is reported as “inactive”. For `Cc1ccc(N=Nc2c(O)ccc3ccccc23)c(C)c1`, the Potency was 2.66 µM (active). For `O=c1[nH]c2cc(C(F)(F)F)c(N3CCOCC3)cc2n(CP(=O)(O)O)c1=O`, the Potency was “inactive”. In the case of `COc1ccc2cc1Oc1cc3c(cc1OC)CC[N+](C)(C)[C@H]3Cc1ccc(cc1)Oc1c(OC)c(OC)cc3c1[C@@H](C2)[N+](C)(C)CC3`, the Potency is reported as “inactive”. In the case of `CCCCCCCCOCCC#N`, the Potency is reported as “inactive”. For `CC(C)c1cc2c(cc1S(=O)(=O)O)[C@@]1(C)CCC[C@@](C)(C(=O)O)[C@@H]1CC2`, the Potency was “inactive”. With `CN1CCc2cccc3c2[C@H]1Cc1ccc(O)c(O)c1-3` the Potency was “inactive”. With `CC(COCC(C)OC(=O)c1ccccc1)OC(=O)c1ccccc1` (stereo not given) the Potency was “inactive”. For `CC(C)Nc1ccccc1`, the Potency was “inactive”. For `Cc1ccccc1C(N)=O`, the Potency was “inactive”. For `C=C(C)[C@H]1CC=C(C)C(=O)C1`, the Potency was “inactive”. With `N[C@@H](Cc1c[nH]c2ccc(O)cc12)C(=O)O` the Potency was “inactive”. For `CC(=O)Nc1ncc([N+](=O)[O-])s1`, the Potency was “inactive”. In the case of `CC(C)CCCC(C)CCO` (stereo not given), the Potency is reported as “inactive”. In the case of `O[C@@H]([C@H](O)[C@H](O)CBr)[C@H](O)CBr`, the Potency is reported as “inactive”. For `CC(C)(N=C=O)c1cccc(C(C)(C)N=C=O)c1`, the Potency was “inactive”. With `O=C(c1ccc(Cl)cc1)c1ccc(Cl)cc1` the Potency was “inactive”. In the case of `N#Cc1cc(NC(=O)C(=O)O)c(Cl)c(NC(=O)C(=O)O)c1`, the Potency is reported as “inactive”. In the case of `CCC1CCCCC1`, the Potency is reported as “inactive”. In the case of `COC(=O)c1ccc(C)cc1C1=NC(C)(C(C)C)C(=O)N1` (stereo not given), the Potency is reported as “inactive”. For `C(/C=C/C=C/Nc1ccccc1)=Nc1ccccc1`, the Potency was “inactive”. In the case of `Oc1ccc2c(c1)OC[C@@H](N1CCC(O)(c3ccc(F)cc3)CC1)[C@H]2O`, the Potency is reported as “inactive”. For `COC(=O)c1cc(Cl)ccc1OC`, the Potency was “inactive”. For `CCC(C)(C)C1CCCCC1OC(C)=O` (stereo not given), the Potency was “inactive”. For `O=S(=O)(O)CCS`, the Potency was “inactive”. In the case of `CC/C=C\CCO`, the Potency is reported as “inactive”. With `CC(C)CC(O)Cc1ccccc1` (stereo not given) the Potency was “inactive”. In the case of `CC1(C)[C@@H]2CC[C@]3(C2)[C@@H]1C(=O)CCC3(C)C`, the Potency is reported as “inactive”. For `Cc1cc(C)c(N)c(Cl)c1`, the Potency was “inactive”. With `C=CC(=O)OCC(CO)(COC(=O)C=C)COC(=O)C=C` the Potency was 4.87 µM (active) and 6.11 µM (active). For `CN(C)CCCNCCCN(C)C`, the Potency was “inactive”. In the case of `CCCCCCC(C)(C)C(=O)O`, the Potency is reported as “inactive”. In the case of `CCO[Si](C)(C)OCC`, the Potency is reported as “inactive”. For `C=C(C)C(=O)OCCC(F)(F)C(F)(F)C(F)(F)C(F)(F)C(F)(F)C(F)(F)F`, the Potency was “inactive”. With `C=CC(C)(CCC=C(C)C)OC=O` (stereo not given) the Potency was “inactive”. In the case of `CCOC(OCC)OCC`, the Potency is reported as “inactive”. For `O=C(Nc1ccc([N+](=O)[O-])cc1)Nc1ccc([N+](=O)[O-])cc1` (tested in a mixture with another compound), the Potency was “inactive”. For `COc1c2ccoc2cc2oc(=O)ccc12`, the Potency was “inactive”. In the case of `Cc1ccc2n[nH]nc2c1`, the Potency is reported as “inactive”.
